According to PMC4336329 (PLoS ONE, 2015):
The whole screen tested about 310,000 compounds, of which about 14,000 (4.5%) showed an effect of 50% or more. The effect is printed as a negative number. Shown is part of a subset that was picked to be rich in strong results.

molecular target: human ether-à-go-go-related gene (hERG) potassium channel (human, UniProt Q12809); assay: primary screen, population patch clamp on CHO cells stably expressing hERG; higher = less effect of the substance
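Further: peak tail current of the secondary pulse compared with the same well before compound.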

human ether-à-go-go-related gene (hERG) potassium channel, sequence (Q12809 whole entry, looked up): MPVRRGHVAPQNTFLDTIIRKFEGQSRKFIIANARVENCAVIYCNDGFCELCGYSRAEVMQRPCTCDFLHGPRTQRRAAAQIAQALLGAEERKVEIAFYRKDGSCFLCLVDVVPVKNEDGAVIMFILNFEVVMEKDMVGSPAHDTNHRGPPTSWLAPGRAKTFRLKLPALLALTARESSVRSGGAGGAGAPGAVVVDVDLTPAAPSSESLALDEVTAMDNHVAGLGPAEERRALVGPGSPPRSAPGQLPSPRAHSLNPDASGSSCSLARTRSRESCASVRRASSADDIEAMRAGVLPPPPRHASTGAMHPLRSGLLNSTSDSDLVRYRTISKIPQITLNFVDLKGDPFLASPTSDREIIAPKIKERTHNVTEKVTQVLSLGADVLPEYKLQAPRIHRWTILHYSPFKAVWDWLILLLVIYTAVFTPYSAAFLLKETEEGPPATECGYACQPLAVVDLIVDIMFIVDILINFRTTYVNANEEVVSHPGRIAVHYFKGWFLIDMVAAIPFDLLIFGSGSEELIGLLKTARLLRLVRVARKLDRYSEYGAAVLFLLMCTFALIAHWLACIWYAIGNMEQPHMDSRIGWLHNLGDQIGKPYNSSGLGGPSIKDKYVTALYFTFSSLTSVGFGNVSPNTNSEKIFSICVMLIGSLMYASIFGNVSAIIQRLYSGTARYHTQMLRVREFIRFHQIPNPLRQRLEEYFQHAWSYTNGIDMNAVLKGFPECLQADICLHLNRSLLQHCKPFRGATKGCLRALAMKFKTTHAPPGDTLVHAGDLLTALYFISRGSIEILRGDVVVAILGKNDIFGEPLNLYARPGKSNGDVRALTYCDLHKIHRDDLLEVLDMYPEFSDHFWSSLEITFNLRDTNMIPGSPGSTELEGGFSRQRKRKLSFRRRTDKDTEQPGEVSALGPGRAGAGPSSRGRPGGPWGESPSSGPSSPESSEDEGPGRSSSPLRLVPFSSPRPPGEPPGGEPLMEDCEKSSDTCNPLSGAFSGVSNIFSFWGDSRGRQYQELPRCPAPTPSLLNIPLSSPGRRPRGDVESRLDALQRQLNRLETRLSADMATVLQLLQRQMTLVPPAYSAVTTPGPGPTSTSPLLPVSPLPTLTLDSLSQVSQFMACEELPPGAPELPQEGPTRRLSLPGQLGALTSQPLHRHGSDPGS

Compound | hERG current change (%, negative = inhibition) at 10uM [%]
COc1ccc(CNC(=O)c2cc(=O)c3cc(C)c(C)cc3o2)cc1 | 19.3
Cc1cc(NC(=O)C2COc3ccccc3O2)no1 (stereo not shown) | -0.48
OCCN=C1CCCc2c1[nH]c1ccc(Br)cc21 | 6.45
CC(C)=C(NC(=O)c1ccccc1Br)C(=O)NCCc1nc2ccccc2[nH]1 | 3.68
CC(=O)Nc1ccc(NC(=O)C2CC(=O)N(c3cccc(C)c3C)C2)cc1 (stereo not shown) | 9.48
CN1CCN(CCC(=O)Nc2ccccc2Cl)CC1 | -1.75
CCCCN(CCCNC(=O)C1CCN(S(=O)(=O)N2CCOCC2)CC1)c1ccccc1 | -48.8
CCn1cc(C(=O)NCC2CCCO2)c(=O)c2cc(S(=O)(=O)N3CCCCC3)ccc21 (stereo not shown) | -34
CCOC(=O)c1cnc2c(C)cccc2c1Nc1ccc(N2CCOCC2)cc1 | 8.24
O=C(O)C(=O)O.S=C(NCCc1ccccc1)N1CCN(Cc2ccccc2)CC1 | 0.0203
CC(C)(C)c1ccc(-c2c(C#N)c(N)nc3c2CCCC3)s1 | -0.863
O=C(NCC1CCCO1)C1CCCN(Cc2cnn(-c3ccccc3)c2-n2cccc2)C1 (stereo not shown) | -11.2
O=C(O)C1CCN(C(=O)c2ccco2)CC1 | 9.94
Cn1c(=O)oc2cc(S(=O)(=O)CCC(=O)NCCc3ccccc3)ccc21 | 7.46
Cc1nc2c3ccccc3nc(NNC(=O)CCC(=O)N3CCN(c4ccccc4F)CC3)n2n1 | -40.3
O=C(/C=C/c1ccccc1[N+](=O)[O-])N1CCCCC1 | -2.55
Cl.OC(CN1C2=NCCN2c2ccccc21)c1ccccc1 (stereo not shown) | -42.7
COc1cccc(N2CCN(C(=O)C3CCC(=O)N(C4CCCCCC4)C3)CC2)c1 (stereo not shown) | -32.8
COCCNC(=O)C(c1cccc(OC)c1)N(C(=O)Cn1nnc2ccccc21)c1cccnc1 (stereo not shown) | 7.66
Cc1ccc(CNC(=O)CSc2nc(N3CCCCC3)nc(N3CCCCC3)n2)cc1 | 7.64
Nc1c(C(=O)NC2CCCCC2)nsc1C(=O)OCC(=O)NC1CCCCC1 | 12.5
Cn1c(SCc2ccc([N+](=O)[O-])cc2)nnc1-c1cccnc1 | -18
O/N=C1/C2C3CC4C5C3C1C5C1(OCCO1)C42 (stereo not shown) | 4.44
CCCCCCCCCCOC(=O)Cn1c(COc2cccc(OC)c2)[n+](C)c2ccccc21.[Cl-] | -76.7

Compound | hERG current change (%, negative = inhibition) at 10uM [%]
O=C(c1cc(-c2ccc(Cl)s2)nc2ccccc12)N1CCOCC1 | -17
CC1=C(C(=O)OCc2ccccc2)C(c2ccsc2)C(C#N)=C(N)O1 (stereo not shown) | -6.93
Cc1ccc2nc(C3CCN(CC(=O)N4CCCCCC4)CC3)[nH]c2c1 | -22.2
CSCCC(NC(=O)COc1ccccc1)C(=O)N(C)Cc1ccc(F)cc1 (stereo not shown) | -50.3
CCOCCOc1nc2c(c(=O)n(C)c(=O)n2C)n1CCc1ccccc1 | 0.435
CSc1cccc(NC(=S)N2CCC(N(C)C3CCCCCC3)CC2)c1 | -62.9
COc1cc(CNCc2ccccn2)ccc1OCc1ccc(Cl)c(Cl)c1.Cl | -51.2
CCN(CC)C1CCN(C(=O)c2ccc(OC3CCN(CCc4ccccc4)CC3)cc2)C1 (stereo not shown) | 2.06
CCOc1cc(N2CCOCC2)c(OCC)cc1NC(=O)C1=NN(c2cccc(C)c2)C(=O)CC1 | -3.8
CN(CC(=O)Nc1ccc(N2CCOCC2)cc1)C(=O)CCNC(=O)c1ccc(Br)cc1 | 3.43
CCN(CC)CCN(C(=O)c1ccc2c(c1)CCCC2)c1nc2c(C)cccc2s1.Cl | -30.2
O=C(CC1SC(=Nc2ccc(OC(F)F)cc2)N(CCN2CCOCC2)C1=O)Nc1ccc(F)cc1F (stereo not shown) | -82.9
O=C(COc1ccc(-n2cnnn2)cc1)NCCc1ccc(F)cc1 | -51.5
CCCCN(CCCC)CC(O)COc1ccccc1C(=O)Nc1ccccc1 (stereo not shown) | -98.7
O=C(Cn1c(=O)c(=O)n(Cc2ccccc2)c2ccc(Cl)cc21)Nc1ccc(F)cc1F | 21.3
CCN1CCN(c2nc3c(c(=O)n(C)c(=O)n3C)n2CCSc2ncccn2)CC1 | 3.51
Cc1ccc(NC(=S)N(CCCN2CCC(C)CC2)Cc2ccco2)cc1 | -72
Br.COc1ccc(C2=CSC3=NCCN23)cc1 | -6.09
Cc1ccc(NC(=O)c2nc[nH]c2C(=O)NCCCCCNC(=O)OC(C)(C)C)cc1 | -15.2
CC(C)Cn1c(N2CCN(C(=O)/C=C/c3ccccc3)CC2)nc2ccccc21 | -69.1
COc1cc(C2c3[nH]c4ccccc4c3CCN2Cc2cn(C)nc2C)ccc1F (stereo not shown) | 1.02
O=C(/C=C/c1ccccc1)N1CCN(c2c(Cl)cccc2[N+](=O)[O-])CC1 | -20.8
O=C(Cc1cccs1)NCCn1ccc2ccccc21 | -6.95
Cc1cccn2c(=O)c(/C=C(\C#N)S(=O)(=O)c3ccc(Cl)cc3)c(N3CCC(C(N)=O)CC3)nc12 | -77.8

Compound | hERG current change (%, negative = inhibition) at 10uM [%]
Cc1ccc(S(=O)(=O)N2CCCC(C(=O)N3CCN(c4ccccc4)CC3)C2)cc1 (stereo not shown) | -46.5
CC(Oc1ccc(C#N)cc1)C(=O)c1ccc(F)c(F)c1 (stereo not shown) | -51.6
O=C(NCCN1CCN(S(=O)(=O)c2ccc([N+](=O)[O-])cc2)CC1)C(=O)Nc1ccccc1 | 13.5
COc1ccc(Nc2cc(C)c3ccccc3n2)cc1 | 4.57
COc1ccc(C(=O)Nc2ccccc2)cc1NC(=O)c1ccc([N+](=O)[O-])cc1 | -56.8
O=C(c1ccccc1)N1CCC(CC2CC(c3ccc(Cl)cc3)=NO2)(C(=O)NCC2CCCCC2)CC1 (stereo not shown) | -52
CC(=O)N1CCC2(CC1)C(C#N)=C(N)Oc1n[nH]c(C)c12 | 15.5
Cc1c(C(N)=O)sc2nc(-c3ccccc3)cn12 | 1.01
CC1(C)NC(=O)N(CC(=O)N2CCN(c3cccc(Cl)c3)CC2)C1=O | -6.67
C=CCOc1ccc(C(=O)n2cc(C(=O)OC)c3ccccc32)cc1 | 9.62
Cc1cccc(C2N(c3ccc(F)cc3)C(=O)C3CCCN32)c1 (stereo not shown) | -12.3
CN1CCN(c2ccc(NC(=O)c3ccc(C#N)cc3F)cc2Cl)CC1 | -53.7
Cc1ccc(Oc2ccccc2NC(=O)CN2C(=O)NC3(CCCC3)C2=O)cc1 | 11
COc1ccc(S(=O)(=O)N2CCCCC2)cc1NC(=O)c1cccs1 | 32.3
COc1ccccc1N1CCN(C(=O)CSc2nc3ccccc3nc2N2CCCCC2)CC1 | 19
O=c1[nH]c(N/N=C/c2cc3c(cc2[N+](=O)[O-])OCO3)nc2ccccc12 | -0.00362
O=C(Nc1ccnn1C1CCN(Cc2ccccc2)CC1)C1CCOC1 (stereo not shown) | 18.8
O=C(CN1C(=O)C2CC=C(Cl)CC2C1=O)Nc1ccc(C(=O)O)cc1 (stereo not shown) | 3.39
COc1cccc(C(=O)NCc2ccc3c(c2)cc(C)n3C)c1 | 17
O=C(NCCCN1CCCC1=O)c1cc(-c2ccc3c(c2)OCO3)nc2ccccc12 | -4.06
CCc1ccccc1NC(=O)NC(C)c1ccc2c(c1)OCO2 (stereo not shown) | 14
c1ccc2c(c1)[nH]c1c(NCC3CCCO3)ncnc12 (stereo not shown) | 11
Cn1c(=O)n(C)c2cc(S(=O)(=O)Nc3ccc(F)cc3)ccc21 | 20.9
CSc1cccc(CN2CCC(n3nccc3NC(=O)C3CC3)CC2)c1 | -51.4

Compound | hERG current change (%, negative = inhibition) at 10uM [%]
CC(C)(Oc1ccc(Cl)cc1)C(=O)NC1CCCCC1 | 0.43
Cc1cc2c(c(=O)n1CCCn1ccnc1)C(c1ccco1)C(C#N)=C(N)O2 (stereo not shown) | -3.23
O=C1CC(NS(=O)(=O)c2cc(F)ccc2F)CN1c1ccc2c(c1)OCCO2 (stereo not shown) | -4.13
CCN(CC)CC#CCC(C)(c1ccccc1)c1ccccc1.Cl | -54.8
CCOC(=O)N1CCN(C(=O)c2cn(CC)c3ccc(S(=O)(=O)N(C)C4CCCCC4)cc3c2=O)CC1 | -17.3
COc1ccc(CCCNC(=O)C2CCC(=O)N(CCc3cccc(F)c3)C2)cc1 (stereo not shown) | -53.1
O=C(Nc1ccccc1N1CCCC1)c1cccnc1 | -0.385
O=C(C1COc2ccccc2O1)N1CCN(c2ccccc2O)CC1 (stereo not shown) | -12.5
Cc1cccn2c(=O)c(/C=C(\C#N)C(N)=O)c(N3CCCCCC3)nc12 | -13.2
O=C(NCCCN1CCOCC1)c1cc(-c2ccc(Cl)s2)nc2ccccc12 | -44.1
CC(=O)c1ccc(N2CCN(C(=O)c3ccc4ccccc4n3)CC2)cc1 | -43.1
Cc1cc2c(cc1S(=O)(=O)CCC(=O)NC1CCCCC1C)OCC(=O)N2 (stereo not shown) | -53
OCCC1CN(Cc2cccc3nccnc23)CCN1C1CCCC1 (stereo not shown) | -4.4
Cc1ccccc1N1CC(O)(c2ccccc2)[N+]2=C1SCC2.[Br-] (stereo not shown) | -19.5
CCOc1cc(N2CCOCC2)c(OCC)cc1NC(=O)CN1C(=O)N(C)C2(CCCCC2)C1=O | -23.5
S=C(NCc1ccco1)N1CCN(C/C=C/c2ccccc2)CC1 | -56.2
O=C(Nc1cccc(S(=O)(=O)N2CCCCCC2)c1)C1CCN(C(=O)c2ccc(Cl)cc2)CC1 | -41.9
O=c1c2ccccc2[nH]c(=S)n1CCCn1ccnc1 | -0.744
CCN(CC(=O)NCc1ccc(Cl)cc1)C(=O)CSc1cccc(C(F)(F)F)c1 | -23.3
COP(=O)(OC)/C(C=O)=N/Nc1ccc([N+](=O)[O-])cc1 | -36.3
COc1cc(Br)c(CNCCc2ccc3c(c2)OCO3)cc1OC | -32
CCN(CC)CCOC(=O)/C=C/c1ccccc1.Cl | -12.4
